ALR H2O2 inh: inhibitors of human ALR sulfhydryl oxidase, primary screen, biochemical, H2O2 detection, HRP-luminol luminescence, single point; inhibition, % (test concentration not listed); AID 485317, 2010; 3.8% of 290,000 active; purified ALR, DTT oxidation; FAD-linked sulfhydryl oxidase ALR (Homo sapiens), P55789;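 active = mean replicate inhibition above about 79%, with every replicate also reaching it, limit read from the data; inconclusive = only one of the two criteria met; inactive = mean below limit and not every replicate reaching it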
Target sequence (P55789 whole entry, looked up): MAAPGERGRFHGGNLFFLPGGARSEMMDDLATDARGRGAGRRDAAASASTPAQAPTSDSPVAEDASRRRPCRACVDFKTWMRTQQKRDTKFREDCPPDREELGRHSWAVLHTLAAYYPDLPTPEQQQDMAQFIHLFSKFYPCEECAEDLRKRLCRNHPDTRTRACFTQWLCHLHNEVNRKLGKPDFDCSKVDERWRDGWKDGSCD
NPR2 activator: human GC-B receptor activators, primary screen, HEK293 GC-B cells, cGMP TR-FRET, EC30 CNP. 0.11% of 370,000 active. activation, % at 10 µM. 0% at EC30 CNP, 100% saturating CNP;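 active = activation at 10 µM reaching about 35% in either raw or pattern-adjusted values, limit read from the data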
HDAC3 inhib: HDAC3 deacetylase inhibitors, primary screen, biochemical, fluorescence, cell-free homogeneous; Histone deacetylase 3 (Homo sapiens), O15379; recombinant HDAC3, fluorogenic peptide/trypsin coupled; inhibition, % at 8.3 µM; 0.15% of 320,000 active; AID 2718, 2010; in the data active = inhibition above about 26%, passing the limit was not always enough; inconclusive = no clear call, values can overlap the other calls
Target sequence (O15379 whole entry, looked up): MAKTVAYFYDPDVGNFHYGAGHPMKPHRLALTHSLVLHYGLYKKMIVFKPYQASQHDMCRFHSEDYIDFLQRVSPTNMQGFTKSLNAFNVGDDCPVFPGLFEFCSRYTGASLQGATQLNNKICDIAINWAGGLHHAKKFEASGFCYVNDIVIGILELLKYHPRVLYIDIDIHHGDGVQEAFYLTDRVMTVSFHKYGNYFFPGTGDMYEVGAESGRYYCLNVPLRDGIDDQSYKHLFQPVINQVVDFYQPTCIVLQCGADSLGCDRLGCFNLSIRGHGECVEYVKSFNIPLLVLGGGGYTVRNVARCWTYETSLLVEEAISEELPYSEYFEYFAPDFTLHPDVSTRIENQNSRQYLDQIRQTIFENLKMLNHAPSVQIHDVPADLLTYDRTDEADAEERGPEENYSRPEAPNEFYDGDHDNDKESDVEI
NPR1 activator: GC-A stimulated cGMP production enhancers – HEK293 GC-A cells, cGMP TR-FRET, EC30 ANP, primary screen. 0% at EC30 ANP, 100% saturating ANP. activation, % at 10 µM. 0.14% of 370,000 active; in the data active = activation above about 40%
Active calls of the source: *; ? = inconclusive; · = not tested or not shown. This excerpt belongs to a sample that is enriched for hits.

SMILES | ALR H2O2 inh | NPR2 activator | HDAC3 inhib | NPR1 activator
CCCc1c(O)nc(SCCN(CC)CC)[nH]c1=O | 23 | 1 | 4 | 2
O=C1CC(Nc2ccc(N3CCOCC3)cc2)C(=O)N1c1cccc(C(F)(F)F)c1 (centres undefined) | · | · | 1 | ·
O=C(NCCS(=O)(=O)c1ccc(Br)cc1)c1ccc(Cl)cc1Cl | -1 | 3 | -2 | 1
CCOC(=O)c1[nH]c2ccc(OC)cc2c1NC(=O)OC | -3 | -9 | -9 | 0
O=C(NCc1ccc(Cl)cc1)C1CCCN(S(=O)(=O)c2cnc[nH]2)C1 (centres undefined) | 94* | -2 | 13 | -1
O=c1c(C=NCc2cccnc2)c(C(F)(F)F)[nH]n1-c1nc2ccccc2s1 | 99* | -5 | 6 | 1
CCCC(=O)N1CCc2cc(-c3nc(N)sc3C)ccc21 | 98* | 4 | 4 | -2
CC(C(=O)O)n1cc(Cl)cn1 (centres undefined) | -4 | 5 | -6 | 3
O=C(c1nc2ccccn2c1CN1CCN(c2ccccc2O)CC1)N1CCCC1 | 99* | -3 | -3 | -1
Cc1c(C(=O)N2CCCCC2)c(S(=O)(=O)NCc2ccc(N(C)C)cc2)c(C)n1C | 98* | 3 | 10 | -1
COC(C(=O)N/N=C(\C)c1ccc(O)cc1)c1ccccc1 (centres undefined) | 98* | 3 | 4 | -2
Cc1c(N=C/C=C2\N(C)c3ccccc3C2(C)C)c(=O)n(-c2ccccc2)n1C | 93* | 4 | 13 | -3
CCn1c(C)c(C(C)=O)c(NCc2ccccc2)nc1=S | 98* | · | 7 | ·
COc1ccc(N2C(=O)CSC2c2cccs2)cc1 (centres undefined) | 99* | -3 | -1 | -2
c1ccc(Nc2ccnc(Nc3ccccc3)n2)cc1 | 96* | 0 | -6 | -4
Nc1nnc(SCC(=O)OCC(=O)Nc2ccc(Br)cc2F)s1 | -5 | -2 | -2 | 4
CC1Cc2cc(-c3csc(N)n3)ccc2O1 (centres undefined) | · | -3 | 5 | 0
COC(=O)/C=C/C(=O)N1CCN(c2ccccc2)CC1 | 97* | 0 | -9 | -6
O=c1cc(CSc2ccccc2)[nH]c2ccccc12 | -2 | -6 | -3 | -4
Nc1nc2c(ncn2[C@@H]2O[C@H](C(=O)N[C@@H](Cc3ccccc3)C(=O)NCC3CCCCC3)[C@@H](O)[C@H]2O)c(=O)[nH]1 | · | 3 | · | 4
CCn1ncc(-c2cc(C(=O)O)no2)c1C | 58 | 2 | 47* | 1
Cc1cc(=O)[nH]c(SCC(=O)Nc2ccc(N3CCCCC3)cc2)n1 | 92* | -1 | 1 | -2
CCC(NC(=O)Nc1ccc(O)cc1)(C(F)(F)F)C(F)(F)F | 99* | -8 | 5 | 0
COc1ccc(N(C)S(=O)(=O)c2cccc(C(=O)Nc3nnc(C)s3)c2)cc1 | -4 | -1 | 2 | -6
Cc1ccc(OC(C)C(=O)Nc2cccc(S(=O)(=O)N3CCCCCC3)c2)cc1 (centres undefined) | · | 3 | · | -1
SMILES | ALR H2O2 inh | NPR2 activator | HDAC3 inhib | NPR1 activator
CN(C)Cc1c(O)ccc2c3c(c(=O)oc12)CCCCC3 | 90* | 8 | -218 | 7
O=C(O)CCCN1C(=O)/C(=C\c2ccc(-c3nc4ccccc4s3)o2)SC1=S | 94* | -2 | 8 | -6
Cc1nc2ccc(NC(=O)c3cc([N+](=O)[O-])cc([N+](=O)[O-])c3Cl)cc2s1 | 16 | 21 | 5 | 80*
COCC(C)NC(=S)Nc1ccccc1[N+](=O)[O-] (centres undefined) | · | 1 | 2 | 3
O=C(c1ccc2c(c1)OCO2)N1CCN=C1SCc1ccccc1 | 93* | -5 | 2 | 4
O=C(CCN1CCOCC1)N1CCCC(Nc2cccc(F)c2)C1 (centres undefined) | 26 | -1 | 4 | 4
COc1cccc(Nc2nc3ccccc3n3nnnc23)c1 | 97* | -2 | 9 | -4
Cc1ccc(C)c(S(=O)(=O)/N=C2\C=C(NS(=O)(=O)c3ccccc3)C(=O)c3ccccc32)c1 | -12 | -4 | 1 | -9
Cc1ccc2nc(SCC(=O)c3ccc(Cl)s3)[nH]c2c1 | -5 | -7 | 5 | -5
COc1ccc(C(=O)NCC(=O)N/N=C/c2cccc(OC(=O)c3ccco3)c2)cc1OC | 7 | -1 | 9 | 2
COc1cccc(CN2CCC(n3nccc3NC(=O)CCOc3ccccc3)CC2)c1O | 94* | · | 1 | ·
Cc1[nH]nc(-c2ccc(O)cc2O)c1-c1ccc(Cl)cc1 | 82* | -8 | 10 | 70*
Cn1c(SCC(=O)Nc2ccc3[nH]c(=O)[nH]c3c2)nnc1-c1ccc(F)cc1 | 99* | -2 | -6 | 1
NC(=O)C1CCN(CC(=O)Nc2ccccc2Sc2ccc(Cl)cc2)CC1 | 87* | -7 | -3 | -6
O=C(O)c1cccc(S(=O)(=O)Nc2ccc(O)c(Sc3nc4ccccc4s3)c2)c1 | 99* | 3 | -2 | -1
CCOC(=O)CSc1nnc2n(C3CCCCC3)c(=O)c3c4c(sc3n12)CCCC4 | -1 | 6 | 4 | 10
Cc1ccc(NCc2ccccc2O)cc1C | 91* | 0 | 6 | 3
Cc1cc(C(=O)NNc2ccccc2F)no1 | 99* | 4 | -2 | 6
Cc1nc2sc3c(c2c(=O)n1N)CCC3 | 5 | 10 | 0 | 0
CCOC(=O)N1CCN(C(=O)CCCn2c(=S)[nH]c3ccsc3c2=O)CC1 | 95* | 2 | 7 | -4
COc1ccc(S[C@]2(C(=O)N3CCCC3)CC(=O)N(C(=O)c3ccccc3)[C@@H]2c2ccc(OC)cc2)cc1 | · | -4 | · | -7
O=C(COC(=O)c1ccc(O)cc1)NCc1ccc2c(c1)OCO2 | -3 | -1 | 3 | -5
Cc1n[nH]c(=O)n1-c1ccc(OCc2ccccc2)cc1 | 1 | 4 | -3 | 0
COc1cccc(C2=CC(=O)CC(C)(C)C2)c1OC | 4 | -4 | -9 | 1
COc1cc(/C=N\NC(=O)c2ccc(-c3ccccc3)cc2)cc(OC)c1OC(C)=O | -2 | -1 | 14 | 3
SMILES | ALR H2O2 inh | NPR2 activator | HDAC3 inhib | NPR1 activator
COc1ccc(-c2cc(C(=O)O)[nH]n2)cc1OC | 12 | 1 | -4 | 1
COc1cc(/C=C/C(=O)OC[C@H]2O[C@H](OC3(CO)OC(CO)C(O)C3O)[C@H](O)[C@@H](O)[C@@H]2O)ccc1O (some centres undefined) | ? | 7 | 7 | 3
S=C(c1ccc2c(c1)OCO2)N1CCN(c2cccc(Cl)c2)CC1 | · | 4 | · | -4
COc1ccccc1N1CCN(S(=O)(=O)c2cccc(F)c2)CC1 | 97* | 3 | -1 | 0
COc1cc(/C=C/C(=O)OC2CC3CCC2(C)C3(C)C)ccc1O (centres undefined) | ? | -5 | 7 | -5
Cc1ccc(NC(=O)CSC2=C(C#N)C(c3ccco3)CC(=O)N2)cc1 (centres undefined) | 99* | -3 | 3 | -3
COc1cc(Cn2c(-c3ccc(O)c(OC)c3)nc3ccccc32)ccc1O | 99* | -2 | -13 | -9
CN1CCN(c2ncnc3c2ncn3[C@H]2CN(Cc3ccc(F)cc3)C[C@@H](CO)O2)CC1 | · | 2 | · | -1
CC[C@@]1(O)C(=O)OCc2c1cc1n(c2=O)Cc2cc3c(CN(C)C)c(O)ccc3nc2-1 | 52 | 14 | -4 | 53*
CNc1cncc(-c2ccc(OC)cc2)n1 | · | -1 | · | -2
CCOc1ccc(NC(=O)CC2C(=O)N(c3ccc(OC)c(Cl)c3)C(=S)N2C2CC2)cc1 (centres undefined) | -1 | 0 | -3 | -3

Assay outcomes as filed in PubChem BioAssay.
